High-throughput results (PubChem)
UGM FP inh: inhibitors of M. tuberculosis UDP-galactopyranose mutase; purified UGM, fluorescence polarization probe displacement; inhibition, % at 10 µM; 320,000 compounds, 0.06% hits; AID 504406; in the data active = inhibition above about 10%, passing the limit was not always enough
Target sequence (P9WIQ1 whole entry, looked up): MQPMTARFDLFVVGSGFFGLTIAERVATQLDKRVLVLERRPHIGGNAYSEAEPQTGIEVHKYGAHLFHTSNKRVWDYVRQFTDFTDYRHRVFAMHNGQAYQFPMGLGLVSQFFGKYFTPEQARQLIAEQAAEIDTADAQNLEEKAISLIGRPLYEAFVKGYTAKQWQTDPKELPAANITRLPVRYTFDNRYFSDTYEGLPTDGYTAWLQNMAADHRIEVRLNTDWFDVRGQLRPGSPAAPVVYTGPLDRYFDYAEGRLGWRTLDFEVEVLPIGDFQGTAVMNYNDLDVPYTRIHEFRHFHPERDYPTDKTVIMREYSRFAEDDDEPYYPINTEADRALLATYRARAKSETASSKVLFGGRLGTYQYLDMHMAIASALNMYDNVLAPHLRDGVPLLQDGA
FadD28 binding: blocks FadD28 binding to the bisubstrate probe. fluorescence polarization. 360,000 compounds, 0.22% hits. inhibition, % at 12.5 µM; in the data active = inhibition above about 8.5%, passing the limit was not always enough
PriA SSB inh: inhibitors of Klebsiella pneumoniae PriA binding to SSB C-terminal tail; AID 1272365; inhibition, % at 33 µM; 430,000 compounds, 0.6% hits; AlphaScreen SSBct-PriA binding, biotinylated peptide; in the data active = inhibition mostly above about 37%, no sharp cut-off; inactive = mostly below about 20%;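 also: plate controls were negative control peptide for no effect and reference peptide for full effect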
PrPC TRFRET: inhibitors of human cell surface prion protein PrPC; 370,000 compounds, 0.43% hits; TR-FRET read-out; AID 720596; inhibition, % at 13.8 µM; P04156; in the data active = inhibition above about 24%; also: 0% = median of the test wells and 100% = reference compound wells
Rv3671c inh: inhibits the M. tuberculosis serine protease Rv3671c; inhibition, % at 5.96 µM; AID 2606; 320,000 compounds, 0.048% hits; P9WHR9; in the data active = inhibition above about 38%;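 also: extracellular domain of Rv3671c used as enzyme; 0% = enzyme with DMSO and 100% = no enzyme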
PrP UTR inh: inhibition of PrP 5' UTR reporter expression | cell-based PrP 5' UTR mRNA reporter, plate reader | inhibition, % (test concentration not listed) | 340,000 compounds, 0.35% hits | AID 488862; in the data active = inhibition above about 52%; also: 0 = median of the neutral control wells
* = called active by the depositor; ? = inconclusive; . = not tested or not shown; ! = a repeat was not active. A selection: hits, their analogues and other compounds. The true share with any hit is near 1.2%.

SMILES	UGM FP inh	FadD28 binding	PriA SSB inh	PrPC TRFRET	Rv3671c inh	PrP UTR inh
CC(=O)Nc1ccc(NC(=O)c2nc(S(=O)(=O)Cc3cccc(C)c3)ncc2Cl)cc1	-3	2	-15	71*	0	8
c1cnc2c(c1)c1nccnc1c1cccnc12	.	.	114*	.	.	.
COc1ccc(-c2cc(=Nc3ccccc3)c3cc(C)ccc3o2)cc1	0	-5	29	3	1	10
CC(C)(Oc1ccc(Cl)cc1)C(=O)NCCNc1ccc(Nc2ccccn2)nn1	.	.	31*	.	.	.
COc1ccccc1CNc1ncnc2c1cnn2-c1ccccc1	2	-3	46*	17	7	-32
O=c1[nH][nH]c(=O)c2ncccc12	.	.	61*	.	.	.
Cc1ccc(C)c(-n2cc(CNCCc3cnccn3)c(-c3ccccc3)n2)c1	0	-5	-5	-3	0	-24
O=C(Cn1ncccc1=O)N1Cc2cnc(N3CCOCC3)nc2C1	.	.	1	.	.	.
O=C(O)c1cc(-n2ccnc2)ccn1	.	.	72*	.	.	.
C=c1oc(C)cc1=C1NN=C(SCC(=O)NC(C)C)O1	.	.	7	.	.	.
O=C(c1ccco1)N1CCN(C(=O)c2cc(-c3ccncc3)nc3ccc(Br)cc23)CC1	2	-4	1	6	-6	-14
COc1c(S(=O)(=O)N2CCN=C2c2ccccc2)ccc(Cl)c1Cl	.	.	-4	.	.	.
CCCN1CCCc2cc(CCNC(=O)c3cc4ccccc4oc3=O)ccc21	.	.	34	.	.	.
CCc1c(C(=O)NNC(=S)Nc2ccc(S(=O)(=O)Nc3ncccn3)cc2)csc1C	3	9.6*	-11	7	2	16
Cn1c(=O)c(Sc2ccccc2)c(O)c2ccccc21	1	-2	2	2	1	-21
COc1ccccc1C(=O)N1CCN(CCNC(=O)C(=O)Nc2ccc(Br)c(C)c2)CC1	0	-18	2	5	3	-26
CC(C)(C)C(O)CCNC(=O)CSC1CCCC1 (centres undefined)	.	.	-19	.	.	.
CCn1ccc(C(=O)Nc2nc(-c3ccccn3)cs2)n1	.	.	95*	.	.	.
CC1CN(c2oc(COc3ccc(Cl)cc3Cl)nc2C#N)CC(C)O1 (centres undefined)	2	-1	43*	1	4	-9
COc1ccc(-c2nc(-c3cccs3)c(-c3cccs3)[nH]2)cc1O	-2	11*	24	19	17	-5
O=[N+]([O-])c1cc(F)cc2cccnc12	.	.	55*	.	.	.
COc1ccc2nc(Nc3nc(CSc4nc5ccccc5[nH]4)cc(=O)[nH]3)nc(C)c2c1	-2	-1	-8	7	-1	-6
N#CC(C#N)=C(/C=C/c1cccs1)C1CC1	.	.	42*	.	.	.
O=C(Nc1ccccc1)c1sccc1Oc1ccc([N+](=O)[O-])cc1F	0	-1	44*	-6	7	-13
Cc1cc(C(=O)Nc2nc(-c3ccccn3)cs2)ccc1[N+](=O)[O-]	1	-2	47*	-5	-1	2
SMILES	UGM FP inh	FadD28 binding	PriA SSB inh	PrPC TRFRET	Rv3671c inh	PrP UTR inh
CC(=O)N1CCCc2cc(S(=O)(=O)N3CCCC(C(=O)N4CCN(c5ccccc5)CC4)C3)ccc21 (centres undefined)	2	-1	7	17	-5	-20
Oc1cccc2c(-c3nn[nH]n3)ccnc12	4	-3	54*	1	3	-16
O=C(NCc1ccc(F)cc1)Nc1ccn2nccc2c1	.	.	-9	.	.	.
Cc1cc(OC2CCN(C(=O)C3(c4ccccc4)CCOCC3)CC2)cc(=O)o1	.	.	23*	.	.	.
O=C(Cc1cccs1)NC1CCN(C(=O)c2cn(-c3cccc(F)c3)nn2)CC1	.	.	-12	.	.	.
COc1ccc(C2/C(=C(/O)c3ccc(C)cc3)C(=O)C(=O)N2c2ccccn2)cc1OC (centres undefined)	3	0	.	2	2	-29
COc1ccc(CNC(=O)Cn2cnc3c(sc4cccc(F)c43)c2=O)cc1	.	.	-1	.	.	.
Cc1cc(N(C)C)ccc1N=Nc1ccc(N)cc1	-2	1	93*	-17	-8	-82
Cc1ccc(NC(=O)C(=O)c2c[nH]c3ccccc23)cc1	0	-2	-4	-20	.	-73
O=C(CSc1cccc2cccnc12)Nc1ccccc1F	-3	-2	19	7	-1	-5
O=C1NC(=S)N(c2ccccc2)C(=O)/C1=C/c1ccco1	-4	11*	-3	-8	-63	-14
O=C(NCc1cccnc1)c1ccccc1F	.	.	6	.	.	.
CCCCCCCCCCn1c2c(c(=N)c3c1CCC3)CCC2	-2	-9	2	48*	6	5
OCCCNC(=S)Nc1ccc2nc(-c3ccccn3)c(-c3ccccn3)nc2c1	-1	-3	72*	-33	3	-5
COc1ccc(NC2=NC(=S)N(c3ccccc3C)C23CCCCC3)cc1	2	0	-9	9	2	-14
Cc1ccc(S(=O)(=O)/N=C2/NC(=O)/C(=C\c3cc(Br)cc(Br)c3O)S2)cc1	-35	50*	.	.	.	-20
Cn1nnnc1SCc1nc2scc(-c3ccccc3)c2c(=O)[nH]1	1	-3	-1	12	3	-31
COc1ccc(-c2csc(NNC3=NCCCCC3)n2)cc1	-1	.	-8	-1	-10	.
Cc1ccc(NC(=O)N2CCc3ccccc32)cc1	1	0	-9	7	2	-41
O=C(c1cc(-c2cccs2)[nH]n1)N1CCN(c2nc3c(C(F)(F)F)cccc3s2)CC1	.	.	-15	.	.	.
COCCn1c(C)cc(O)c(C(c2cccc(Cl)c2)N2CCN(c3ccc(F)cc3)CC2)c1=O (centres undefined)	.	.	11	.	.	.
O=C(Nc1nc2cc3c(cc2s1)OCCO3)c1ccc(Br)s1	.	.	-6	.	.	.
Nc1nc(-c2ccccn2)nc2ccccc12	.	.	140*	.	.	.
COC(=O)C1=C(c2ccc(F)cc2OCc2ccccc2)C[C@@H]2CC[C@H]1N2C(=O)NCc1ccc(N(C)C)cc1	-3	-2	46*	9	13	-5
CCSc1cccc(C(=O)Nc2sc3c(c2C#N)CCN(C(C)=O)C3)c1	.	.	6	.	.	.
SMILES	UGM FP inh	FadD28 binding	PriA SSB inh	PrPC TRFRET	Rv3671c inh	PrP UTR inh
COc1ncccc1C(=O)NCCn1nc(-n2cncn2)ccc1=O	.	.	14	.	.	.
Cc1ccc(NC(=O)C(NC2CCCc3ccccc32)c2ccccc2)cc1Cl (centres undefined)	1	-2	-43	10	-18	-14
O=C1C=CC(=Nc2cc(Cl)c(O)c(Cl)c2)C=C1	.	.	-1	.	.	.
CCc1cccc2c(C(=O)COC(=O)c3cnc(C)cn3)c[nH]c12	0	13*	-6	-4	3	-23
CC(C)(C)c1ccc(-c2nc(C#N)c(N3CCCCC3)o2)cc1	.	.	73*	.	.	.
CCCN1CCCc2cc(CCNS(=O)(=O)CCc3ccccc3)ccc21	.	.	71*	.	.	.
COc1ccc(SCC(=O)c2cc(C)c(OC(=S)N(C)C)c(C)c2)cc1	5	-3	-6	10	-8	-36
CC(C)=C1C(=O)NN(c2ccc(F)c(Cl)c2)C1=O	0	?	-15	3	8	-18
CC(=NN=C1NC(=O)C(CC(=O)Nc2ccc(C)c(Cl)c2)S1)C(C)C (centres undefined)	.	.	-3	.	.	.
CCCCOc1ccccc1-c1cc(C(=O)Nc2cc(Cl)c(OC)cc2OC)[nH]n1	.	.	-14	.	.	.
